# Measurements reported in the supplement of paper PMC8728848.
# The full list was thinned out, with the strongest signals kept by preference.
# Columns and labels:
# Test in all cases: glycan array binding signal (z-score within array); higher = stronger binding
# Details in all cases: glycan notation: IUPAC condensed, linker removed
# Fuc(a1-2)Gal = target: Fuc(a1-2)Gal
# How it was run: (§1)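 The binding signal is a Z-score computed within each array and averaged over linkers. Arrays of the same protein sequence at different concentrations or buffers were also averaged together. Data originate from 3228 arrays in the Consortium for Functional Glycomics database, kept only where the protein sequence was available.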
# [1] = target: Fuc(a1-2)Gal(b1-3)GlcNAc(b1-2)Man(a1-3)[Fuc(a1-2)Gal(b1-3)GlcNAc(b1-2)Man(a1-6)]Man(b1-4)GlcNAc(b1-4)GlcNAc
# How it was run: as §1
# [2] = target: Fuc(a1-2)Gal(b1-4)[Fuc(a1-3)]GlcNAc(b1-2)[Fuc(a1-2)Gal(b1-4)[Fuc(a1-3)]GlcNAc(b1-4)]Man(a1-3)[Fuc(a1-2)Gal(b1-4)[Fuc(a1-3)]GlcNAc(b1-2)Man(a1-6)]Man(b1-4)GlcNAc(b1-4)GlcNAc
# How it was run: as §1
# [3] = target: Fuc(a1-2)[Gal(a1-3)]Gal(b1-3)GlcNAc(b1-2)Man(a1-3)[Fuc(a1-2)[Gal(a1-3)]Gal(b1-3)GlcNAc(b1-2)Man(a1-6)]Man(b1-4)GlcNAc(b1-4)GlcNAc
# How it was run: as §1
# [4] = target: Fuc(a1-2)[Gal(a1-3)]Gal(b1-3)GlcNAc(b1-2)Man(a1-3)[Fuc(a1-2)[Gal(a1-3)]Gal(b1-3)GlcNAc(b1-2)Man(a1-6)]Man(b1-4)GlcNAc(b1-4)[Fuc(a1-6)]GlcNAc
# How it was run: as §1
# [5] = target: Fuc(a1-2)[Gal(a1-3)]Gal(b1-3)GlcNAc(b1-3)GalNAc
# How it was run: as §1
# [6] = target: Fuc(a1-2)[Gal(a1-3)]Gal(b1-4)GlcNAc
# How it was run: as §1
# [7] = target: Fuc(a1-2)[Gal(a1-3)]Gal(b1-4)[Fuc(a1-3)]GlcNAc(b1-3)GalNAc
# How it was run: as §1
# [8] = target: Fuc(a1-2)[GalNAc(a1-3)]Gal(b1-3)GalNAc(a1-3)[Fuc(a1-2)]Gal(b1-4)GlcNAc
# How it was run: as §1
# [9] = target: Gal(a1-3)Gal(b1-4)GlcNAc(b1-2)Man
# How it was run: as §1
# [10] = target: Gal(a1-3)[Gal(a1-4)]Gal(b1-4)GlcNAc
# How it was run: as §1
# Gal(a1-6)Glc = target: Gal(a1-6)Glc
# How it was run: as §1
# Gal(b1-3)GalNAc(b1-3)Gal = target: Gal(b1-3)GalNAc(b1-3)Gal
# How it was run: as §1
# Gal(b1-3)GlcNAc = target: Gal(b1-3)GlcNAc
# How it was run: as §1
# [11] = target: Gal(b1-3)[Fuc(a1-4)]GlcNAc(b1-3)Gal(b1-4)[Fuc(a1-3)]GlcNAc
# How it was run: as §1
# [12] = target: Gal(b1-3)[Fuc(a1-4)]GlcNAc(b1-6)GalNAc
# How it was run: as §1
# [13] = target: Gal(b1-3)[Neu5Ac(a2-6)]GlcNAc(b1-4)Gal(b1-4)Glc
# How it was run: as §1
# Gal(b1-4)Glc = target: Gal(b1-4)Glc
# How it was run: as §1
# [14] = target: Gal(b1-4)GlcNAc(b1-2)Man(a1-3)[Gal(b1-4)GlcNAc(b1-2)Man(a1-6)][Gal(b1-4)GlcNAc(b1-4)]Man(b1-4)GlcNAc(b1-4)[Fuc(a1-6)]GlcNAc
# How it was run: as §1
# [15] = target: Gal(b1-4)GlcNAc(b1-2)[Gal(b1-4)GlcNAc(b1-6)]Man(a1-6)[Gal(b1-4)GlcNAc(b1-2)Man(a1-3)]Man(b1-4)GlcNAc(b1-4)GlcNAc
# How it was run: as §1
# [16] = target: Gal(b1-4)GlcNAc(b1-3)Gal(b1-4)Glc
# How it was run: as §1
# [17] = target: Gal(b1-4)GlcNAc(b1-3)Gal(b1-4)GlcNAc(b1-3)Gal(b1-4)GlcNAc(b1-2)Man(a1-3)[Gal(b1-4)GlcNAc(b1-3)Gal(b1-4)GlcNAc(b1-3)Gal(b1-4)GlcNAc(b1-2)Man(a1-6)]Man(b1-4)GlcNAc(b1-4)[Fuc(a1-6)]GlcNAc
# How it was run: as §1
# [18] = target: Gal(b1-4)GlcNAc(b1-3)Gal(b1-4)GlcNAc(b1-3)GalNAc
# How it was run: as §1
# [19] = target: Gal(b1-4)GlcNAc(b1-3)GalNAc
# How it was run: as §1
# Gal3S(b1-3)GalNAc = target: Gal3S(b1-3)GalNAc
# How it was run: as §1
# Gal6S(b1-3)GlcNAc = target: Gal6S(b1-3)GlcNAc
# How it was run: as §1
# [20] = target: GalNAc(b1-3)Gal(a1-6)Gal(b1-4)Glc
# How it was run: as §1
# Glc(b1-4)Glc = target: Glc(b1-4)Glc
# How it was run: as §1
# [21] = target: GlcNAc(b1-2)[GlcNAc(b1-4)]Man(a1-3)[GlcNAc(b1-4)][GlcNAc(b1-2)[GlcNAc(b1-6)]Man(a1-6)]Man(b1-4)GlcNAc(b1-4)GlcNAc
# How it was run: as §1
# [22] = target: GlcNAc(b1-3)Gal(b1-4)GlcNAc(b1-3)Gal(b1-4)GlcNAc(b1-3)Gal(b1-4)GlcNAc(b1-3)Gal(b1-4)GlcNAc(b1-2)[GlcNAc(b1-3)Gal(b1-4)GlcNAc(b1-3)Gal(b1-4)GlcNAc(b1-3)Gal(b1-4)GlcNAc(b1-3)Gal(b1-4)GlcNAc(b1-6)]Man(a1-6)[GlcNAc(b1-3)Gal(b1-4)GlcNAc(b1-3)Gal(b1-4)GlcNAc(b1-3)Gal(b1-4)GlcNAc(b1-3)Gal(b1-4)GlcNAc(b1-2)Man(a1-3)]Man(b1-4)GlcNAc(b1-4)[Fuc(a1-6)]GlcNAc
# How it was run: as §1
# [23] = target: GlcNAc(b1-3)Gal(b1-4)GlcNAc(b1-6)[GlcNAc(b1-3)]Gal(b1-4)GlcNAc
# How it was run: as §1
# [24] = target: GlcNAc(b1-3)[GlcNAc(b1-4)][GlcNAc(b1-6)]GlcNAc
# How it was run: as §1
# [25] = target: GlcNAc6S(b1-3)Gal(b1-4)GlcNAc
# How it was run: as §1
# [26] = target: Man(a1-2)Man(a1-3)[Man(a1-2)Man(a1-6)]Man(a1-6)[Man(a1-2)Man(a1-2)Man(a1-3)]Man
# How it was run: as §1
# [27] = target: Neu5Ac(a2-3)Gal(b1-3)GlcNAc(b1-6)GalNAc
# How it was run: as §1
# [28] = target: Neu5Ac(a2-3)Gal(b1-3)[Fuc(a1-4)]GlcNAc(b1-3)Gal(b1-3)[Fuc(a1-4)]GlcNAc
# How it was run: as §1
# [29] = target: Neu5Ac(a2-3)Gal(b1-3)[GlcNAc(b1-6)]GalNAc
# How it was run: as §1
# [30] = target: Neu5Ac(a2-3)Gal(b1-4)GlcNAc(b1-2)Man
# How it was run: as §1
# [31] = target: Neu5Ac(a2-3)Gal(b1-4)[Fuc(a1-3)]GlcNAc(b1-3)Gal
# How it was run: as §1
# [32] = target: Neu5Ac(a2-3)[GalNAc(b1-4)]Gal(b1-4)GlcNAc(b1-3)GalNAc
# How it was run: as §1
# [33] = target: Neu5Ac(a2-6)Gal(b1-4)GlcNAc(b1-2)Man
# How it was run: as §1
# [34] = target: Neu5Ac(a2-6)Gal(b1-4)GlcNAc(b1-2)Man(a1-3)[Neu5Ac(a2-6)Gal(b1-4)GlcNAc(b1-2)Man(a1-6)]Man(b1-4)GlcNAc(b1-4)GlcNAc
# How it was run: as §1
# [35] = target: Neu5Ac(a2-6)Gal(b1-4)GlcNAc(b1-2)Man(a1-6)[GlcNAc(b1-2)Man(a1-3)]Man(b1-4)GlcNAc(b1-4)GlcNAc
# How it was run: as §1
# [36] = target: Neu5Ac(a2-6)Gal(b1-4)GlcNAc(b1-3)Gal(b1-4)GlcNAc(b1-3)Gal(b1-4)GlcNAc(b1-2)Man(a1-3)[Neu5Ac(a2-6)Gal(b1-4)GlcNAc(b1-3)Gal(b1-4)GlcNAc(b1-3)Gal(b1-4)GlcNAc(b1-2)Man(a1-6)]GalNAc
# How it was run: as §1
# [37] = target: Neu5Ac(a2-6)Gal(b1-4)GlcNAc(b1-3)Gal(b1-4)GlcNAc(b1-3)[Neu5Ac(a2-6)Gal(b1-4)GlcNAc(b1-3)Gal(b1-4)GlcNAc(b1-6)]GalNAc
# How it was run: as §1
# [38] = target: Neu5Ac(a2-6)Gal(b1-4)GlcNAc(b1-6)GalNAc
# How it was run: as §1
# Neu5Ac(a2-8)Neu5Ac = target: Neu5Ac(a2-8)Neu5Ac
# How it was run: as §1
# [39] = target: Neu5Ac(a2-8)Neu5Ac(a2-8)Neu5Ac(a2-3)[GalNAc(b1-4)]Gal(b1-4)Glc
# How it was run: as §1
# [40] = target: Neu5Gc(a2-3)Gal(b1-3)GlcNAc
# How it was run: as §1
# [41] = target: Neu5Gc(a2-8)Neu5Gc(a2-3)Gal(b1-4)GlcNAc
# How it was run: as §1
binder,measurement,setting,value
"CcfD (Bacteroides fragilis), Q5L9G4 (protein) MKKQNSIYTLLIALLCFVSSCDYLGVSDQLAGGLQNTEQVFDNVSYTKRWYANVFAGIPDYSGINSVNVGAFKNPWTGMCDELVVGYGNSSKYNNSDRNAANMGFHRYGDCYKYIRQANIFLQKAHPIMTTGTQGDQLLEDELTQMKANVRFMRAFYHYLLFEQYGPIILVKDKIYNATEDQDVPRNTVDEVIEYIDSELTAVASELTQEPIFEDKDYRAWPTKGVALAVRAKLWLYAASPLLNGGYREALSVTNPDGTRLFPDYDAGKWEKALAACKDFIDYAEAGRYELYKEYKDDNGAVIDPDKSVYNLFQKYTHEIIWATANNDWGGMNGDAFDRRIAPRCEKNGLGSTGVTQELVDAFYMKDGFPVSATAYLPQSTLYQEEGYGTYKDQNDNFSKKYTNVTVSNRYLNREPRFYNTVFFNGRQWPVSCNQVLFYNGGNSGVQEGQATLTGYMLFKRFNRSVSLTNPGVASQFRPSIIFRLADFYLMYAEAANEVNPNDARVLKYLNLVRERAGLPDIETLNPAIRGNQELQRAAIQRERQIELATEGQRYFDVRRWMIADKNGEGRQNGYVHGMNVRGESNDKEDFNRIVEASQIVFNRKMYLYPMPDSEMRKTKNLVQNPGW",glycan array binding signal (z-score),Fuc(a1-2)Gal,0.811
same,glycan array binding signal (z-score),[1],5.05
same,glycan array binding signal (z-score),[2],3.75
same,glycan array binding signal (z-score),[3],2.68
same,glycan array binding signal (z-score),[4],0.2
same,glycan array binding signal (z-score),[5],0.095
same,glycan array binding signal (z-score),[6],0.056
same,glycan array binding signal (z-score),[7],0.64
same,glycan array binding signal (z-score),[8],2.62
same,glycan array binding signal (z-score),[9],-0.588
same,glycan array binding signal (z-score),[10],-1.43
same,glycan array binding signal (z-score),Gal(a1-6)Glc,-0.384
same,glycan array binding signal (z-score),Gal(b1-3)GalNAc(b1-3)Gal,-0.456
same,glycan array binding signal (z-score),Gal(b1-3)GlcNAc,0.42
same,glycan array binding signal (z-score),[11],2.86
same,glycan array binding signal (z-score),[12],-0.036
same,glycan array binding signal (z-score),[13],0.607
same,glycan array binding signal (z-score),Gal(b1-4)Glc,-0.056
same,glycan array binding signal (z-score),[14],3.04
same,glycan array binding signal (z-score),[15],-0.896
same,glycan array binding signal (z-score),[16],0.627
same,glycan array binding signal (z-score),[17],1.57
same,glycan array binding signal (z-score),[18],0.43
same,glycan array binding signal (z-score),[19],-0.998
same,glycan array binding signal (z-score),Gal3S(b1-3)GalNAc,0.942
same,glycan array binding signal (z-score),Gal6S(b1-3)GlcNAc,1.26
same,glycan array binding signal (z-score),[20],-0.64
same,glycan array binding signal (z-score),Glc(b1-4)Glc,1.59
same,glycan array binding signal (z-score),[21],-0.548
same,glycan array binding signal (z-score),[22],6.49
same,glycan array binding signal (z-score),[23],0.069
same,glycan array binding signal (z-score),[24],2.83
same,glycan array binding signal (z-score),[25],-0.516
same,glycan array binding signal (z-score),[26],2.93
same,glycan array binding signal (z-score),[27],-0.64
same,glycan array binding signal (z-score),[28],-0.68
same,glycan array binding signal (z-score),[29],0.22
same,glycan array binding signal (z-score),[30],-0.338
same,glycan array binding signal (z-score),[31],0.036
same,glycan array binding signal (z-score),[32],0.036
same,glycan array binding signal (z-score),[33],-0.522
same,glycan array binding signal (z-score),[34],0.561
same,glycan array binding signal (z-score),[35],4.06
same,glycan array binding signal (z-score),[36],2.39
same,glycan array binding signal (z-score),[37],2.75
same,glycan array binding signal (z-score),[38],-1.06
same,glycan array binding signal (z-score),Neu5Ac(a2-8)Neu5Ac,-0.378
same,glycan array binding signal (z-score),[39],-0.936
same,glycan array binding signal (z-score),[40],-0.456
same,glycan array binding signal (z-score),[41],-1.19
